This is a sample that favours compounds with a hit; in the whole collection about 19% have one here.
DT40 TDP1 CPT = growth inhibition of DT40 Tdp1-/-;hTDP1 cells with camptothecin (screen for TDP1 inhibitors) | actives 12% (n = 420,000) | Potency, µM (top dose mostly 46.2 µM), inactives show at the top dose activity change, negative = growth inhibition, hits mostly inhibitors | chicken DT40 Tdp1-/-;hTDP1 cells + 20 nM CPT, ATP luminescence, 48 h | AID 686979; also: potency is read from the fitted curve at half-maximal effect; nearly all actives have a fitted effect of over 55% in size
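Chicken DT40 Tdp1-/- cells stably complemented with human TDP1 were seeded at 400 cells/well in medium containing 20 nM camptothecin, exposed to pin-transferred compounds, and grown at 37 °C for at least 48 hr. Viability was read as ATP luminescence.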
HT1080-NT tox = kills 2HG-producing HT-1080-NT fibrosarcoma cells; AID 686970; HT-1080-NT fibrosarcoma viability, CellTiter-Glo ATP luminescence, 48 h; Potency, µM (series often up to 46.1 µM), without a hit: at the top dose activity, negative = less viability, actives largely listed as cytotoxic; actives 1.6% (n = 360,000);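 also: NT is the 2HG producing partner of a matched IDH1 knockdown line; potency is read from the fitted curve at half-maximal effect; 0% = DMSO-treated cells and -100% = media-only wells without cells; nearly all actives have a fitted effect of over 55% in size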
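A 48-hour cytotoxicity screen used HT-1080-NT cells plated 2 hours before compound delivery. ATP-based CellTiter-Glo luminescence measured viability, normalized to DMSO and no-cell controls.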
IL-1B inflam inh = inflammasome signaling inhibition, IL-1 beta readout | actives 4.7% (n = 360,000) | THP-1 LPS/ATP IL-1B secretion, AlphaLISA, 16 h; hits give low values | AID 743279 | activity change, % at 57.5 µM; in the data active = activity change below about -50%; inconclusive = mostly about -30% to -49%
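Secreted IL-1B measured by AlphaLISA bead assay after 16 h compound exposure of THP-1 cells; compounds (final up to 57.5 uM) added 1 h before LPS (250 ng/mL) and ATP (1.25 mM) stimulation; lower signal means less secretion.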
DT40 TDP1 no CPT = qHTS for Inhibitors of human tyrosyl-DNA phosphodiesterase 1 (TDP1): qHTS in cells in absence of CPT. Potency, µM (top dose mostly 46.2 µM), for the others: top-dose activity change, negative = growth inhibition, usual class: inhibitors. actives 15% (n = 420,000). DT40 Tdp1-/- hTDP1 cells, no CPT, ATP luminescence, 48 h; also: potency is read from the fitted curve at half-maximal effect; nearly all actives have a fitted effect of over 55% in size
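Cells were dispensed at 400 per well, compounds added by pin tool, plates incubated ≥48 hr at 37 °C, then CellTiter-Glo added for 30 min at room temperature before luminescence reading. Line: DT40 Tdp1-/- complemented with hTDP1; camptothecin omitted.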
ELG1 DNA repair = inhibitors of ELG1-dependent DNA repair in HEK293T cells; HEK293T ELG1-luciferase reporter, luminescence, 16 h; DNA damage induced by 5-fluorouridine; Potency, µM (highest dose often 46.1 µM), for inactives: top-dose activity change, negative = inhibition, hits mostly inhibitors; actives 2.3% (n = 330,000); AID 504467; also: potency is read from the fitted curve at half-maximal effect; nearly all actives have a fitted effect of over 55% in size
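Cells (2,000 per well) received 5-fluorouridine plus test compound or DMSO and were incubated 16 hr at 37 °C, 5% CO2. Luciferase activity was read by luminescence 30 min after ONE-Glo addition; signal suppression marked inhibition of damage-induced ELG1 function.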
HT1080 IDH1KD tx = toxicity to HT-1080 IDH1 knockdown cells (counter line) | HT-1080 IDH1 knockdown viability, ATP luminescence, 48 h | Potency, µM (doses to about 46.1 µM), for inactives: at the highest dose activity, negative = toxicity, usual class: cytotoxic | AID 686971 | actives 2% (n = 360,000);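 also: potency is read from the fitted curve at half-maximal effect; 0% = DMSO wells and -100% = cell-free medium wells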
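Cytotoxicity counter-line: IDH1KD HT-1080, 48 h, CellTiter-Glo. Curves classed by r2, magnitude and activity.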
* marks the source's active call; other numbers are inactive results; [ ] = dose if it differs, or a comment. Unless noted, calls follow the shape of the dose curve; as a rule, active = well fitted curve in the direction sought with a large enough effect; inconclusive = small, poorly fitted or top-dose-only effect, or another doubt; inactive = no such curve, though single readings can be large; an effect the other way counts as inactive or inconclusive. Unless noted, % is scaled to controls: 0 for no effect and ±100 for the full control effect.

CCN(CC)S(=O)(=O)c1ccc(Cl)c(C(=O)Nc2nncs2)c1 was read as DT40 TDP1 CPT -2.0%, HT1080-NT tox -5.5%, IL-1B inflam inh 22.6, DT40 TDP1 no CPT 9.8%, ELG1 DNA repair 6.0% and HT1080 IDH1KD tx -2.0%[9.24 µM].
O=c1cc(N2CCCCC2)c(-c2ccccc2)nn1Cc1c(Cl)cccc1Cl was read as DT40 TDP1 CPT inconclusive, HT1080-NT tox 18.4µM*, IL-1B inflam inh -66.9*, DT40 TDP1 no CPT 16.4µM*, ELG1 DNA repair inconclusive and HT1080 IDH1KD tx 16.4µM*.
CC(=O)N=c1scc(-c2ccccc2)n1-c1cccc(O)c1 was read as DT40 TDP1 CPT inconclusive, HT1080-NT tox -29.8%, IL-1B inflam inh 18.8, DT40 TDP1 no CPT 16.4µM*, ELG1 DNA repair 15.9% and HT1080 IDH1KD tx inconclusive.
Screening COc1ccc(CCNC(=O)Nc2cccs2)c(OC)c1 returned DT40 TDP1 CPT -7.6%, HT1080-NT tox 21.2%, IL-1B inflam inh 23.1, DT40 TDP1 no CPT -0.8%, ELG1 DNA repair 1.8% and HT1080 IDH1KD tx 26.6%.
For COCCNC(=O)c1sc2ncn(CC(=O)Nc3ccc(C)c(Cl)c3)c(=O)c2c1C the results were DT40 TDP1 CPT inconclusive, HT1080-NT tox -1.9%, IL-1B inflam inh -9.1, DT40 TDP1 no CPT 13µM*, ELG1 DNA repair -6.0% and HT1080 IDH1KD tx -6.6%.
`O=C(O)c1cccc(-c2ccccc2)c1O` gave DT40 TDP1 CPT 8.9%, HT1080-NT tox 4.4%, IL-1B inflam inh 33.5, DT40 TDP1 no CPT 10.8% and HT1080 IDH1KD tx 1.9%.
Screening CSc1cccc(Nc2cc(C(=O)NC3CCCCC3)c3ccccc3n2)c1 returned DT40 TDP1 CPT inconclusive and DT40 TDP1 no CPT -25.1%.
`Cc1ccc(N(CC(=O)NC(C)c2ccccc2)S(=O)(=O)c2c(C)n[nH]c2C)cc1` (stereo unspecified) gave DT40 TDP1 CPT -24.7%, HT1080-NT tox -6.8%, IL-1B inflam inh 0.0, DT40 TDP1 no CPT -25.6%, ELG1 DNA repair 14.2% and HT1080 IDH1KD tx 3.1%.
`Cc1ccccc1C(=O)Oc1cc(N)n(S(=O)(=O)c2ccccc2)n1` gave DT40 TDP1 CPT -12.1%, HT1080-NT tox 1.3%, IL-1B inflam inh -10.1, DT40 TDP1 no CPT 14.1%, ELG1 DNA repair 7.9% and HT1080 IDH1KD tx -1.3%.
For COc1ccc(-c2noc(CCC(=O)NCc3ccc(OC)cc3OC)n2)cc1 the results were DT40 TDP1 CPT inconclusive and DT40 TDP1 no CPT 16.4µM*.
`CCOc1ccc(NC(=O)COC(=O)c2ccc(S(=O)(=O)N3CCOCC3)cc2)cc1` gave DT40 TDP1 CPT -2.0%, HT1080-NT tox 5.3%, IL-1B inflam inh 1.8, DT40 TDP1 no CPT 7.8%, ELG1 DNA repair inconclusive and HT1080 IDH1KD tx 3.2%.
`Cc1ccc(Nc2c3c(nc4nncn24)CCC3)cc1C` gave DT40 TDP1 CPT inconclusive and DT40 TDP1 no CPT 16.4µM*.
For CCn1c(N2CCN(S(=O)(=O)c3ccccc3)CC2)nc2ccccc21 the results were DT40 TDP1 CPT inconclusive, HT1080-NT tox 8.3%, IL-1B inflam inh -9.1, DT40 TDP1 no CPT 18.4µM*, ELG1 DNA repair inconclusive and HT1080 IDH1KD tx 1.4%.
Screening CCCN(CCC)CCCNC(=O)Cn1ncc2c3ccccc3n(Cc3ccccc3F)c2c1=O returned DT40 TDP1 CPT 16.4µM* and DT40 TDP1 no CPT 23.1µM*.

Compound activity: PubChem, National Center for Advancing Translational Sciences (NCATS)
